Measured values: PubChem BioAssay
“And” between values parts separate entries of the source, which are not always exact repeats. Equal entries are not always repeated. The source made the active and inactive calls.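 The calls were made as follows, unless noted: active = compounds whose cell count with miR-34 switched on is under 0.7 times the count with it off; inactive = the rest.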

Experiments:
[1] = viability loss with induced miR-34 in A549 – imaging, A549 dox-inducible miR-34, nuclei and caspase counts, primary screen (AID 1347080); conditions: A549 miR-34 inducible, Hoechst nuclei count, 48 h; also: test concentration not given here
[2] = MELAS cybrid and Rieske KO viability enhancers – cell-based, MELAS cybrids, Rieske KO mouse fibroblasts, CellTiter-Glo, primary screen (AID 1508586;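 active = mean z-score across replicates of 1.96 or higher in either the MELAS or the Rieske mutant cell line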;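 also: test concentration not given here; z relative to plate mean and SD of compound and empty wells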); conditions: low glucose
[3] = galactose survival enhancers in mitochondrial complex I cybrids – cell-based, galactose medium, ATP luminescence, primary screen (AID 1645843;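 active = z-score of at least 1.8 in each of two replicates, scored against plate mean and spread of sample wells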;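 also: positive z means more ATP and so rescue of galactose-driven cybrid death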); conditions: complex I mutant cybrid cells, 72 h, stronger effect = higher value
[4] = stronger effect = lower value, cell number ratio, induced over uninduced
[5] = measured here: relative caspase fold change +Dox/-Dox
[6] = measured here: total cells with miR-34 induction, stronger effect = lower value
[7] = measured here: total cells without miR-34 induction
[8] = MELAS cybrid survival, CellTiter-Glo 48 h, stronger effect = higher value
[9] = Rieske KO mouse fibroblast survival, CellTiter-Glo 72 h

SMILES	fold change [1, 4]	fold change [1, 5]	cell count [1, 6]	cell count [1, 7]	z-score [2, 8]	z-score [2, 9]	z-score [3]
CCNC(=O)c1cccnc1N1CCN(c2ccc(C)cc2C)CC1	0.919 (inactive)	1.12	6880	7490	-0.459 (inactive)	0.378	-0.485 (inactive)
O=[N+]([O-])c1ccc(-c2ccn[nH]2)cc1	0.922 (inactive)	0.744	8360	9070	-0.915 (inactive)	-0.293	0.59 (inactive)
Cc1nn(C)c(C)c1-c1ccnc(NCCc2nc3ccc(Cl)cc3[nH]2)n1	0.924 (inactive)	3.32	1430	1550	-0.908 (inactive)	0.453	-0.38 (inactive)
CCCCNS(=O)(=O)c1ccccc1	0.925 (inactive)	0.335	8780	9480	-0.187 (inactive)	0.108	0.175 (inactive)
CCN(Cc1nccn1C)C(=O)c1cc(-c2cnc(C)nc2)nc2cc(F)ccc12	0.881 (inactive)	1.32	8950	10200	-0.0942 (inactive)	-0.488	-0.2 (inactive)
O=C(O)c1sccc1S(=O)(=O)Nc1ccc(Cl)cc1	0.887 (inactive)	0.469	8810	9930	-0.651 (inactive)	-0.438	0.48 (inactive)
Cc1cccc2c(C(=O)N3C4CCCCC3CCC4)cc(-c3cncnc3)nc12	0.922 (inactive)	1.14	8060	8740	0.139 (inactive)	-0.667	-0.275 (inactive)
O=C(O)CCCNC(=O)NC1CCCCC1	0.89 (inactive)	0.215	8970	10100	0.354 (inactive)	-0.267	0.455 (inactive)
COc1ccc(S(=O)(=O)N2CCN(S(=O)(=O)c3ccc4c(c3)OCCO4)CC2)cc1	0.881 (inactive)	0.373	8270	9390	-0.316 (inactive)	-0.269	0.51 (inactive)
Cc1ccc(Sc2cccc3nc(N)nc(N)c23)cc1	1.07 (inactive)	0.775	3810	3570	0.0344 (inactive)	0.646	-2.52 (inactive)
CCc1c(C)[nH]n(-c2nn[nH]n2)c1=O	0.897 (inactive)	0.608	8110	9050	-1.16 (inactive)	-0.864	0.055 (inactive)
CN1CCN(Cc2ccc3sccc3c2)CC1CCO (centres undefined)	0.86 (inactive)	1.5	8240	9580	0.0101 (inactive)	-0.424	-0.48 (inactive)
CSCCC(NC(C)=O)C(=O)O (centres undefined)	0.861 (inactive)	0.784	8190	9520	0.71 (inactive)	-0.087	0.53 (inactive)
CN1CC2c3ccccc3Oc3ccc(Cl)cc3C2C1 (centres undefined)	0.788 (inactive)	0.355	4990	6330	0.214 (inactive)	0.0022	-2.21 (inactive)
CCc1nc(NC(=O)N(C)Cc2cccc(-n3cccn3)c2)nn1C	0.843 (inactive)	1.39	7990	9480	0.262 (inactive)	-0.471	-0.535 (inactive)
CC(=O)[C@]1(O)Cc2c(O)c3c(c(O)c2C(OC2CC(N)C(O)C(C)O2)C1)C(=O)c1ccccc1C3=O (some centres undefined)	0.995 (inactive) and 0.89 (inactive)	0.907 and 1.04	734 and 2090	738 and 2350	2.4 (active)	-0.525	-1.88 (inactive)
OC(CNCC(O)C1CCc2cc(F)ccc2O1)C1CCc2cc(F)ccc2O1 (centres undefined)	1.62 (inactive)	0.335	2500	1540	0.602	2.88	-2.66 (inactive)
CCn1ccnc1CN(C)C(=O)c1cc(-c2cnc(N)nc2)nc2cc(C)ccc12	0.962 (inactive)	1.43	9170	9540	-0.0965 (inactive)	0.497	0.64 (inactive)
FC(F)Oc1ccc(-c2nc3c(cnn3Cc3cccs3)[nH]2)cc1	0.844 (inactive)	1.61	6520	7720	-0.426	2.02	1.1 (inactive)
O=C(NCCOc1cccnc1)c1ccc2ncsc2c1	0.858 (inactive)	1.5	7900	9210	0.0996 (inactive)	-0.557	-0.56 (inactive)
O=C(O)Cc1c[nH]c2ccccc12	0.913 (inactive)	0.9	8300	9090	-0.643 (inactive)	-0.265	0.49 (inactive)

SMILES	fold change [1, 4]	fold change [1, 5]	cell count [1, 6]	cell count [1, 7]	z-score [2, 8]	z-score [2, 9]	z-score [3]
OCCCc1cn(CC2CCN(c3ncnc4nc[nH]c34)CC2)nn1	0.959 (inactive)	1.9	8820	9200	0.238 (inactive)	-0.383	-0.565 (inactive)
Cc1cccc(CN2CCN(c3ncnc4sccc34)CC2=O)c1	0.946 (inactive)	2.04	4670	4940	-0.529 (inactive)	-0.501	2.43 (inactive)
CN1CCN(Cc2ccc(-c3nc(-c4cccnc4)cc(=O)[nH]3)cc2)CC1	0.911 (inactive)	1.1	8750	9610	-0.317 (inactive)	-0.261	-0.55 (inactive)
Cc1cc(-c2cccc3cccnc23)nc(N)n1	0.914 (inactive)	1.55	9030	9880	-0.012 (inactive)	-0.264	-0.525 (inactive)
CCCCCCCCCCCCCCCC(=O)NCC(=O)O	0.908 (inactive)	1.05	9030	9940	-0.0953 (inactive)	0.105	1.27 (inactive)
CCc1nc(NC(=O)N(C)CC2Cc3ccccc3O2)nn1C (centres undefined)	0.87 (inactive)	1.41	9140	10500	0.229 (inactive)	-0.335	-0.515 (inactive)
O=C(CC(=O)C(F)(F)F)c1cccs1	0.883 (inactive)	0.164	8190	9270	-1.06 (inactive)	0.275	-0.485 (inactive)
CCc1noc(Cn2cnc3sc4c(c3c2=O)CCC(C)C4)n1 (centres undefined)	0.911 (inactive)	1.55	8510	9340	0.0666 (inactive)	0.0902	-0.515 (inactive)
O=C(O)c1ccc(B(O)O)cc1	0.887 (inactive)	0.4	8340	9400	0.638 (inactive)	0.194	0.105 (inactive)
O=C(Nc1n[nH]c(Cc2ccccc2)n1)N1CCN(c2ncncn2)CC1	0.914 (inactive)	1.11	9380	10300	0.379	4.03	0.44 (inactive)
Nc1ccc(Sc2ccc(N3C(=O)c4ccc(N)cc4C3=O)cc2)cc1	0.816 (inactive)	1.86	8200	10000	0.874 (inactive)	0.253	-0.975 (inactive)
CC(C)=CCn1cnc(=N)c2[nH]cnc21	0.911 (inactive)	0.79	8970	9850	-0.546 (inactive)	-0.741	1.17 (inactive)
COc1cc(F)ccc1C(=O)N1CCc2[nH]nc(Cc3ccccc3)c2C1	0.845 (inactive)	1.46	6700	7930	0.33 (inactive)	0.986	-0.125 (inactive)
COc1ccc(CC(C)NCC(O)c2ccc(O)c(NC=O)c2)cc1 (centres undefined)	0.94 (inactive) and 0.989 (inactive)	1.58 and 0.394	10500 and 8090	11200 and 8180	0.143 (inactive)	-0.0828	-0.17 (inactive)
CN(C)CCOc1ccc(C(=C(CCCl)c2ccccc2)c2ccccc2)cc1	0.778 (inactive) and 1.03 (inactive)	1.46 and 0.374	3730 and 7050	4790 and 6850	-0.446 (inactive)	-0.000629	-1.88 (inactive)
CC(=O)NCC1CN(c2ccc(N3CCOCC3)c(F)c2)C(=O)O1 (centres undefined)	0.917 (inactive) and 0.981 (inactive)	1.72 and 0.989	6880 and 7480	7500 and 7630	-0.285 (inactive)	0.466	0.65 (inactive)
OB(O)c1ccccc1	0.876 (inactive)	0.386	7850	8950	-0.818 (inactive)	0.216	0.615 (inactive)
Cc1cc(CN(C)C(=O)c2cc(-c3cnn(C(C)C)c3)nc3cc(F)ccc23)on1	0.883 (inactive)	1.43	8520	9660	-1.12 (inactive)	0.385	-0.48 (inactive)
O=C(Nc1n[nH]c(Cc2ccccc2)n1)N1CCN(c2ncccn2)CC1	0.879 (inactive)	0.976	8590	9760	-0.0698	4	0.005 (inactive)
CCc1nc(NC(=O)NC(c2ccccc2)c2ccccc2)nn1C	0.893 (inactive)	1.04	6610	7400	-0.352 (inactive)	-0.694	1.48 (inactive)
O=c1cc(-c2ccncc2)nc(-c2cccc(CN3CCCC(CO)C3)c2)[nH]1 (centres undefined)	0.934 (inactive)	0.922	8470	9070	-0.423 (inactive)	0.0738	0.08 (inactive)
